Source: PubChem BioAssay (Tox21)
“And” between values parts separate entries of the source, which are not always exact repeats. Equal values may be shown once. Results filed as inconclusive are left out. The source made the active and inactive calls. Calls follow the shape of the dose curve; as a rule, active = well fitted curve in the direction sought with a large enough effect in the repeat runs; inconclusive = weak or mixed curves; inactive = no such curve, though single readings can be large; an effect the other way counts as inactive or inconclusive.

Molecular target: Cytochrome P450 1A2 (Homo sapiens) (UniProt P05177)
Assay: Cytochrome P450 Family 1 Subfamily A Member 2 (CYP1A2) small molecule antagonists: luciferase reporter qHTS assay (AID 1671199)
Settings: P450-Glo CYP1A2 enzyme, luciferin luminescence, 1 h; series mostly up to 115 µM; activity change, negative = inhibition: at the top concentration
Summary of the method: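 P450-Glo CYP1A2 enzyme–proluciferin substrate mix with compound 10 min at room temperature, then NADPH regeneration 1 h at room temperature. Luciferin detection reagent added, luminescence read after 20 min; furafylline positive control.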
% is scaled to controls: 0 for no effect and ±100 for the full control effect; potency is read from the fitted curve at half-maximal effect.
Also: nearly all actives have a fitted effect of over 50% in size.

Cytochrome P450 1A2 (Homo sapiens), sequence (P05177 whole entry, looked up): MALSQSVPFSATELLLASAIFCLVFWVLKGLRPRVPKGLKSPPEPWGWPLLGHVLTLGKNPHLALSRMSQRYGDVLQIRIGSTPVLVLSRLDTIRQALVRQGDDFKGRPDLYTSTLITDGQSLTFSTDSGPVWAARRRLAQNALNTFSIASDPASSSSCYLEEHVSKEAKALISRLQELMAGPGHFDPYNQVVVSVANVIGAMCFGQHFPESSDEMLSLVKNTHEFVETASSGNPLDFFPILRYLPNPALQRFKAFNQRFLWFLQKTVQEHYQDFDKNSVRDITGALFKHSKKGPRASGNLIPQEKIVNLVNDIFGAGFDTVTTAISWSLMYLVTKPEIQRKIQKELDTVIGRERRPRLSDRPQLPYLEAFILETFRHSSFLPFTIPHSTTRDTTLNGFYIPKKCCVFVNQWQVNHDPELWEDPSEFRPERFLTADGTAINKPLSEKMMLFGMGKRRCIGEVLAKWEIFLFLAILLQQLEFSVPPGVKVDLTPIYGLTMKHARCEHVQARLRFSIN

Row | SMILES | activity change, negative = inhibition | Potency
1 | CC(C)CCOCCC(C)C | -20.4% (inactive) | –
2 | c1cc[nH]c1 | -18.2% (inactive) | –
3 | CC(=O)C=O | -15.6% (inactive) | –
4 | CC(=O)OC(OC(C)=O)c1ccc([N+](=O)[O-])o1 | – | 45.6 µM (active)
5 | Cc1cc(C)c(C=O)c(C)c1 | -16% (inactive) | –
6 | C/C=C/C=N/NC(=O)c1ccncc1 | -12.3% [at 53 µM] (inactive) | –
7 | Cn1cccc1 | -14.1% (inactive) | –
8 | COc1cccc(OC)c1O | – | 35.6 µM (active)
9 | CCCCCCCCCCCCCC[n+]1ccccc1 | – | 71 µM (active)
10 | CCN(CC)CCNc1ccc(CO)c2sc3ccccc3c(=O)c12 | – | 0.512 µM (active)
11 | CCCCCCC(C)OC(=O)COc1nc(F)c(Cl)c(N)c1Cl (stereo unspecified) | – | 5.64 µM (active)
12 | CC1(C)C(=O)N(Br)C(=O)N1Br | -22.4% (inactive) | –
13 | CSc1ccc2c(c1)N(CCC1CCCCN1C)c1ccccc1S2 (stereo unspecified) | – | 28.1 µM (active) and 15.5 µM (active)
14 | CCCCCCCCCCCCCc1ccccc1 | -2.32% [at 53 µM] (inactive) | –
15 | Oc1cc2ccccc2cc1O | – | 31.7 µM (active)
16 | CCN(CC)c1cccc(C)c1 | -13.9% (inactive) | –
17 | CC[N+](CC)(CC)Cc1ccccc1 | -5.5% (inactive) | –
18 | CCO[Si](C)(C)OCC | -13% (inactive) | –
19 | CCCCCCCCCCCCOC(=O)c1cc(O)c(O)c(O)c1 | -16.9% (inactive) | –
20 | O=C=NCc1cccc(CN=C=O)c1 | -18.9% [at 23.6 µM] (inactive) | –
21 | CCOC(=O)COc1ccc(C)cc1 | – | 39.9 µM (active)
22 | [O]=[Zr] | – | 35.4 µM (active)
23 | Cn1cnc2ncnc(N)c21 | – | 17.7 µM (active)
24 | CCCCCCCC/C=C\CCCCCCCC(=O)OCCOC(=O)CCCCCCC/C=C\CCCCCCCC | – | 52.2 µM (active)
25 | C=CC(=O)OCCN(CC)CC | -18.2% (inactive) | –
26 | OCCN1CN(CCO)CN(CCO)C1 | -19.5% (inactive) | –
27 | Cc1ccc(O)cn1 | 0.0113% (inactive) | –
28 | CCCC(O)C(O)CO (stereo unspecified) | -21.5% (inactive) | –
29 | C/C=C/c1ccc(OC)c(OC)c1 | – | 25.2 µM (active)

Molecular target: Voltage-gated inwardly rectifying potassium channel KCNH2 (Homo sapiens) (UniProt Q12809)
Assay: Human Ether-a-go-go-Related Gene (hERG) channel small molecule antagonists: fluorescence cell-based qHTS assay (AID 1671200)
Settings: hERG-U2OS cells, FluxOR thallium flux fluorescence; series mostly up to 76.8 µM; activity change, negative = inhibition: at the top concentration
Summary of the method: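 Thallium flux as potassium surrogate: FluxOR II dye loaded 1 h at room temperature into hERG-expressing U2OS cells, then stimulus buffer added after 10 min. Kinetic 480 nm excitation/540 nm emission read, 2 min.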

Voltage-gated inwardly rectifying potassium channel KCNH2 (Homo sapiens), sequence (Q12809 whole entry, looked up): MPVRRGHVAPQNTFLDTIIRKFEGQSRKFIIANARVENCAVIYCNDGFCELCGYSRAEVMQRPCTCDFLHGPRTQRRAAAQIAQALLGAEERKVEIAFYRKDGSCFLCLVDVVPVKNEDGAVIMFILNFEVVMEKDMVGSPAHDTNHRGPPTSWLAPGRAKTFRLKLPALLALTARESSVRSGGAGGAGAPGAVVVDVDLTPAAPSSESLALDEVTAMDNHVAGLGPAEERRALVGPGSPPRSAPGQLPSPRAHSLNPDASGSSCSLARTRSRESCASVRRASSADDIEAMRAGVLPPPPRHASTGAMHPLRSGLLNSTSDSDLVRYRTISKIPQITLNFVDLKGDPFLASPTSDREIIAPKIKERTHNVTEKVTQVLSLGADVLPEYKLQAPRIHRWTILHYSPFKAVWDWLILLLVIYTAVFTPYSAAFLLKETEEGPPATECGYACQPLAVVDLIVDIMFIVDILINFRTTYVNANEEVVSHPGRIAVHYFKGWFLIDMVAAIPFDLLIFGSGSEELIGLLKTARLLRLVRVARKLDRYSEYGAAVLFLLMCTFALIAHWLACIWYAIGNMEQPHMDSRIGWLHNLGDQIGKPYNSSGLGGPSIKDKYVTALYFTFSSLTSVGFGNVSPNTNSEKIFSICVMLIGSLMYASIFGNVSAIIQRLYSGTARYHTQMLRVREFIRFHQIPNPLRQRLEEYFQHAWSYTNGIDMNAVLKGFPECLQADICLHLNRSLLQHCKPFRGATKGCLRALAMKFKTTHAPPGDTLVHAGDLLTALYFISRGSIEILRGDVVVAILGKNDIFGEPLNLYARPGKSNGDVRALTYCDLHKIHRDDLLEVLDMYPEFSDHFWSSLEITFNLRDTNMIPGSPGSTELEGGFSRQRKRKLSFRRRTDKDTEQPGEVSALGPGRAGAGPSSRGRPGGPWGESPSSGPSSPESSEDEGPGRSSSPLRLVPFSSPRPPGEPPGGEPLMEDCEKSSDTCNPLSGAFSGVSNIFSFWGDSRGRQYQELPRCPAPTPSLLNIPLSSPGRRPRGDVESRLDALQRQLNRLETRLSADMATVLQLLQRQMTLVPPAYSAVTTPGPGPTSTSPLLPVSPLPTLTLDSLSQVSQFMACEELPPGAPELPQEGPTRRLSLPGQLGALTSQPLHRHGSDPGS

Row | SMILES | activity change, negative = inhibition | Potency
30 | CC(C)CCOCCC(C)C | -0.0658% (inactive) | –
31 | c1cc[nH]c1 | 4.01% (inactive) | –
32 | CC(=O)C=O | -0.107% (inactive) | –
33 | CC(=O)OC(OC(C)=O)c1ccc([N+](=O)[O-])o1 | 20.7% (inactive) | –
34 | Cc1cc(C)c(C=O)c(C)c1 | -1.65% (inactive) | –
35 | C/C=C/C=N/NC(=O)c1ccncc1 | 0.135% [at 35.3 µM] (inactive) | –
36 | Cn1cccc1 | -1.04% (inactive) | –
37 | COc1cccc(OC)c1O | 2.17% (inactive) | –
38 | c1cc(OCC2CO2)cc(OCC2CO2)c1 (stereo unspecified) | -7.86% (inactive) | –
39 | CCCCCCCCCCCCCC[n+]1ccccc1 | – | 5.49 µM (active)
40 | CCN(CC)CCNc1ccc(CO)c2sc3ccccc3c(=O)c12 | – | 10.7 µM (active)
41 | CCCCCCC(C)OC(=O)COc1nc(F)c(Cl)c(N)c1Cl (stereo unspecified) | – | 38.9 µM (active)
42 | CC1(C)C(=O)N(Br)C(=O)N1Br | 3.74% (inactive) | –
43 | Oc1cc2ccccc2cc1O | -1.83% (inactive) | –
44 | CCN(CC)c1cccc(C)c1 | 9.42% (inactive) | –
45 | CC[N+](CC)(CC)Cc1ccccc1 | -3.6% (inactive) | –

Row | SMILES | activity change, negative = inhibition | Potency
46 | CC(=O)c1ccccc1N | 7.77% (inactive) | –
47 | C#CC(O)CCC (stereo unspecified) | 3.51% (inactive) | –
48 | CCO[Si](C)(C)OCC | -1.33% (inactive) | –
49 | COC(=O)[C@]1(C)CCC[C@@]2(C)[C@H]1CC=C1C=C(C(C)C)CC[C@@H]12 | -26.2% (inactive) | –
50 | CCCCCCCCCCCCOC(=O)c1cc(O)c(O)c(O)c1 | – | inactive
51 | COC(=O)CC#N | -5.1% (inactive) | –
52 | O=C=NCc1cccc(CN=C=O)c1 | 0.993% [at 15.8 µM] (inactive) | –
53 | CCOC(=O)COc1ccc(C)cc1 | 10.5% (inactive) | –
54 | [O]=[Zr] | 6.03% (inactive) | –
55 | Cn1cnc2ncnc(N)c21 | 1.82% [at 35.3 µM] (inactive) | –
56 | C=CC(=O)OCCN(CC)CC | -0.199% (inactive) | –
57 | OCCN1CN(CCO)CN(CCO)C1 | -12.3% (inactive) | –
58 | Cc1ccc(O)cn1 | 2.3% (inactive) | –
59 | CCCC(O)C(O)CO (stereo unspecified) | 3.74% (inactive) | –
60 | C/C=C/c1ccc(OC)c(OC)c1 | -0.158% (inactive) | –

Molecular target: Cytochrome P450 3A4 (Homo sapiens) (UniProt P08684)
Assay: Cytochrome P450 Family 3 Subfamily A Member 4 (CYP3A4) small molecule antagonists: luciferase reporter qHTS assay (AID 1671201)
Settings: P450-Glo CYP3A4 enzyme, luciferin luminescence, 1 h; series mostly up to 115 µM; activity change, negative = inhibition: at the top concentration
Summary of the method: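 Recombinant human CYP3A4 converts a proluciferin substrate to luciferin over 1 h at room temperature after NADPH regeneration solution is added (compound preincubated 10 min); detection reagent stops reaction, luminescence read 20 min later as relative units.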

Cytochrome P450 3A4 (Homo sapiens), sequence (P08684 whole entry, looked up): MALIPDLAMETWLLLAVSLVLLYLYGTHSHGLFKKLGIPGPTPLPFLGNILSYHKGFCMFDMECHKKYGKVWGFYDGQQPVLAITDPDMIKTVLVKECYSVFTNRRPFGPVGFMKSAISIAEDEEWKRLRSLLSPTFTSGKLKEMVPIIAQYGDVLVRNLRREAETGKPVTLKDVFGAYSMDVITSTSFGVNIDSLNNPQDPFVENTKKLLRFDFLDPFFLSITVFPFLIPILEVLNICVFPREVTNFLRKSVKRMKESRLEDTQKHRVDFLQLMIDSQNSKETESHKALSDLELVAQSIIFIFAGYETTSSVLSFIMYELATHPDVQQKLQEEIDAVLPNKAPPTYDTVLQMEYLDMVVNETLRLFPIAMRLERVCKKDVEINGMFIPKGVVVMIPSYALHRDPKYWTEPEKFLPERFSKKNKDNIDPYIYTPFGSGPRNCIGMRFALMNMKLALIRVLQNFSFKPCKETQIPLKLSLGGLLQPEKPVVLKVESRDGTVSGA

Row | SMILES | activity change, negative = inhibition | Potency
61 | CC(C)CCOCCC(C)C | -5.57% (inactive) | –
62 | c1cc[nH]c1 | 2.79% (inactive) | –
63 | CC(=O)C=O | 0.0948% (inactive) | –
64 | CC(=O)OC(OC(C)=O)c1ccc([N+](=O)[O-])o1 | -3.16% (inactive) | –
65 | Cc1cc(C)c(C=O)c(C)c1 | -6.53% (inactive) | –
66 | Cn1cccc1 | 1.42% (inactive) | –
67 | COc1cccc(OC)c1O | -6.18% (inactive) | –
68 | c1cc(OCC2CO2)cc(OCC2CO2)c1 (stereo unspecified) | – | 35.3 µM (active)
69 | CCN(CC)CCNc1ccc(CO)c2sc3ccccc3c(=O)c12 | -14.7% [at 52.9 µM] (inactive) | –
70 | CCCCCCC(C)OC(=O)COc1nc(F)c(Cl)c(N)c1Cl (stereo unspecified) | – | 7.96 µM (active)
71 | CC1(C)C(=O)N(Br)C(=O)N1Br | -2.1% (inactive) | –
72 | CSc1ccc2c(c1)N(CCC1CCCCN1C)c1ccccc1S2 (stereo unspecified) | -0.177% [at 52.9 µM] (inactive) | –
73 | CCCCCCCCCCCCCc1ccccc1 | 1.16% [at 52.9 µM] (inactive) | –
74 | CCN(CC)c1cccc(C)c1 | -1.39% (inactive) | –
75 | CC[N+](CC)(CC)Cc1ccccc1 | -0.752% (inactive) | –
76 | CC(=O)c1ccccc1N | -4.92% (inactive) | –

Row | SMILES | activity change, negative = inhibition | Potency
77 | C#CC(O)CCC (stereo unspecified) | 4.27% (inactive) | –
78 | CCO[Si](C)(C)OCC | -3.65% (inactive) | –
79 | COC(=O)[C@]1(C)CCC[C@@]2(C)[C@H]1CC=C1C=C(C(C)C)CC[C@@H]12 | – | 35.6 µM (active)
80 | CCCCCCCCCCCCOC(=O)c1cc(O)c(O)c(O)c1 | – | 17.8 µM (active) and 20 µM (active)
81 | COC(=O)CC#N | -0.272% (inactive) | –
82 | O=C=NCc1cccc(CN=C=O)c1 | – | 4.25 µM (active)
83 | CCOC(=O)COc1ccc(C)cc1 | 1.03% (inactive) | –
84 | [O]=[Zr] | -14.4% (inactive) | –
85 | Cn1cnc2ncnc(N)c21 | 1.03% [at 52.9 µM] (inactive) | –
86 | CCCCCCCC/C=C\CCCCCCCC(=O)OCCOC(=O)CCCCCCC/C=C\CCCCCCCC | – | 10.4 µM (active)
87 | C=CC(=O)OCCN(CC)CC | 2.63% (inactive) | –
88 | OCCN1CN(CCO)CN(CCO)C1 | -0.619% (inactive) | –
89 | Cc1ccc(O)cn1 | 5.24% (inactive) | –
90 | CCCC(O)C(O)CO (stereo unspecified) | 6.51% (inactive) | –
91 | C/C=C/c1ccc(OC)c(OC)c1 | – | 20 µM (active)
